The results in this text go back to ChEMBL document CHEMBL1961873, “Compounds: GSK PKIS; Assays: Nanosyn kinase panel” (2012).

SMILES strings stand for the structures.

The target of assay [1] is T1, Serine/threonine-protein kinase Nek9 (Homo sapiens) (UniProt Q8TD19).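 Also: each value is a mean percent inhibition of NEK9.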
T1 sequence (whole entry): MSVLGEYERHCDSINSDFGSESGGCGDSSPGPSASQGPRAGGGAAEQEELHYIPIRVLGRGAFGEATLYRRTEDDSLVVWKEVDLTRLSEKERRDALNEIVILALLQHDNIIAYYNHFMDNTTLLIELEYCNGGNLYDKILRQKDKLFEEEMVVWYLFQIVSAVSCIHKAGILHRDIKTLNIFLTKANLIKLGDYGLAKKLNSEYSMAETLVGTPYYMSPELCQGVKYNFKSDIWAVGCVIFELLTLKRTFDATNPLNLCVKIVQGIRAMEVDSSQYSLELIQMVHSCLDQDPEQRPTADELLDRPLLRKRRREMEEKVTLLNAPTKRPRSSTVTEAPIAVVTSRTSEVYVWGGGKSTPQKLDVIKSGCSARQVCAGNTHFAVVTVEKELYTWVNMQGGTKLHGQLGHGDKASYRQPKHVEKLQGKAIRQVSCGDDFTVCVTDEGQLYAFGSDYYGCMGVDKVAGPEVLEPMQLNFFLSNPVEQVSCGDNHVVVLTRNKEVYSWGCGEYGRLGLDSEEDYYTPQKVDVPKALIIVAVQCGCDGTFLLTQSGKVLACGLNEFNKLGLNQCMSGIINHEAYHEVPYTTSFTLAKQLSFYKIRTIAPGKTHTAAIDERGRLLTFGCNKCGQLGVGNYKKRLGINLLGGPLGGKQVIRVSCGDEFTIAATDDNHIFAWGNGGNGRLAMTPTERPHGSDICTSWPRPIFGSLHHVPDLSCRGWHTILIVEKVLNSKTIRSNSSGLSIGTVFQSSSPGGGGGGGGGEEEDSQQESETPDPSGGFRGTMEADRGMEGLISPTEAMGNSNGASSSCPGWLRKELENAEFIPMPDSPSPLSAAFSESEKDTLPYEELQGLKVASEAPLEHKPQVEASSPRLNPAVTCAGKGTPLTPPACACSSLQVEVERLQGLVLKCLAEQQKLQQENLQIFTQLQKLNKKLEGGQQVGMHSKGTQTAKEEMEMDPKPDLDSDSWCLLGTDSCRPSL
As to conditions: at 1 µM.

The target in assay [2] is Serine/threonine-protein kinase PLK1 (Homo sapiens) (UniProt P53350). As to conditions: at 0.1 µM.
Sequence of Serine/threonine-protein kinase PLK1 (Homo sapiens) (P53350 whole entry): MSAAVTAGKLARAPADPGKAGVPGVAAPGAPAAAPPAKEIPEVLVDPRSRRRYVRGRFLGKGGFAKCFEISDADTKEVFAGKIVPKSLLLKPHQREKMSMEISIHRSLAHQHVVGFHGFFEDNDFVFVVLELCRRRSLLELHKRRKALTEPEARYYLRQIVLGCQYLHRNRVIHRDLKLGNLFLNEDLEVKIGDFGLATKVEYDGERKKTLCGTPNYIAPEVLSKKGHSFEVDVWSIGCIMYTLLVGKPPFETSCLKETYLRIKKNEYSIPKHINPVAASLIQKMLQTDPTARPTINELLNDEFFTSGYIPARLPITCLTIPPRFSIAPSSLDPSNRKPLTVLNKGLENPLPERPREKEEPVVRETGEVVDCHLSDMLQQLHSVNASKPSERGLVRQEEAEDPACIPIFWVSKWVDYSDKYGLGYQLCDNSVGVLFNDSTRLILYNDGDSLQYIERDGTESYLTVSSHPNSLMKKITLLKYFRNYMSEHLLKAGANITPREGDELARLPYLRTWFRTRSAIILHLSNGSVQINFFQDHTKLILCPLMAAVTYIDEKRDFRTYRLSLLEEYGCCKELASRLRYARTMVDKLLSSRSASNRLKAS
For assay [3] the target is unchanged. The conditions noted are these: at 1 µM.
Assay [4] concerns the target T2, Dual specificity protein kinase TTK (Homo sapiens) (UniProt P33981).
T2 sequence (whole entry): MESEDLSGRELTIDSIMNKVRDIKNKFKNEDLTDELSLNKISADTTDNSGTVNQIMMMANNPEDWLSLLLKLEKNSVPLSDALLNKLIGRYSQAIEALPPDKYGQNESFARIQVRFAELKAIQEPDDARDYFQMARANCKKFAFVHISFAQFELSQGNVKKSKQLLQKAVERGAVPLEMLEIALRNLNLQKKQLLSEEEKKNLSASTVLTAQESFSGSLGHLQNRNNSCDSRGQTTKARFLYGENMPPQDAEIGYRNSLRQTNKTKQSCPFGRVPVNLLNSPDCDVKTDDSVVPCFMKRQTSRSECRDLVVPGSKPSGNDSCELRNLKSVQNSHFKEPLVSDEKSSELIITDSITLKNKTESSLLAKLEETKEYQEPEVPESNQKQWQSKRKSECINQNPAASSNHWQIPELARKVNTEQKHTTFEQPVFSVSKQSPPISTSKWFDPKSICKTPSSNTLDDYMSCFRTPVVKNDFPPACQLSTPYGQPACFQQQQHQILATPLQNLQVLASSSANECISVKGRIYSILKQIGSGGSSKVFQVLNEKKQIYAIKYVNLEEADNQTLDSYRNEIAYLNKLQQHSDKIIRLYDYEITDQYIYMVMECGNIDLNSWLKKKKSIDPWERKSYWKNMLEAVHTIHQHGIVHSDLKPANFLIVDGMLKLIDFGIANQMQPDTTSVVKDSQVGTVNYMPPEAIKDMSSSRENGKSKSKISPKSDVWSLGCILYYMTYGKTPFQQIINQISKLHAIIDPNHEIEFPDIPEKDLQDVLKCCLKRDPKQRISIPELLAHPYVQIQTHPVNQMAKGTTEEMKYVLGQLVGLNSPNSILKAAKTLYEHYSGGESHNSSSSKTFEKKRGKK
The conditions noted are these: at 0.1 µM.

In assay [5] the test system is T3, Receptor-type tyrosine-protein kinase FLT3 (Homo sapiens), P36888 [D835Y].
T3 sequence (whole entry): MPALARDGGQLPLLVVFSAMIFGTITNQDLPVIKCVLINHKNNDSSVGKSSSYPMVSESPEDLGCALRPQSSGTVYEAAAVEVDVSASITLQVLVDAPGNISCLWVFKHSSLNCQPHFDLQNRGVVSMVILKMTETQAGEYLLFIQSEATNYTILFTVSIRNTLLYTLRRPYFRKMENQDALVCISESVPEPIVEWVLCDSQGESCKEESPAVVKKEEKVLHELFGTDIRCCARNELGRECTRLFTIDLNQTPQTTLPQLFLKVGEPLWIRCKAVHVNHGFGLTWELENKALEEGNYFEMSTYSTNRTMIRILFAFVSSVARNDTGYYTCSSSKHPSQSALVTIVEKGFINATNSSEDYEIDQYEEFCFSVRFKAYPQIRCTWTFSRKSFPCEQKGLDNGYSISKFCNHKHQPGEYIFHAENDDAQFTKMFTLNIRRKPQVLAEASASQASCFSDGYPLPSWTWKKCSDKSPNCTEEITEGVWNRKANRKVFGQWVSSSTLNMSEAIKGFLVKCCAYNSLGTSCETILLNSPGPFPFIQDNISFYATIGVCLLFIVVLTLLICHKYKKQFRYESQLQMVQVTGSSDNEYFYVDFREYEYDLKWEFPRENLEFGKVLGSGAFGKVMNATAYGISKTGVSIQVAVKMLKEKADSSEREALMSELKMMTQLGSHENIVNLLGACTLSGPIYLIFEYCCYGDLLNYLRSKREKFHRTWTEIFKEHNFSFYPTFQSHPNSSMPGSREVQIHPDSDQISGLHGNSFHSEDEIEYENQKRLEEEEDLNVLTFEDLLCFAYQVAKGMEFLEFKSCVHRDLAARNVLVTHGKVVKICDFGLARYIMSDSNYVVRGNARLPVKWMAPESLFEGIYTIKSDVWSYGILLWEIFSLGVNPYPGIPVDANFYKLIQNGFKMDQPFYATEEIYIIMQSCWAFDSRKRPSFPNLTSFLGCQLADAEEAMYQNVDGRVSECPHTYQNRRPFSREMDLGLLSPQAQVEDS
The conditions noted are these: at 1 µM.

Assay [6] deals with Vascular endothelial growth factor receptor 3 (Homo sapiens) (UniProt P35916). As to conditions: at 0.1 µM.
Sequence of Vascular endothelial growth factor receptor 3 (Homo sapiens) (P35916 whole entry): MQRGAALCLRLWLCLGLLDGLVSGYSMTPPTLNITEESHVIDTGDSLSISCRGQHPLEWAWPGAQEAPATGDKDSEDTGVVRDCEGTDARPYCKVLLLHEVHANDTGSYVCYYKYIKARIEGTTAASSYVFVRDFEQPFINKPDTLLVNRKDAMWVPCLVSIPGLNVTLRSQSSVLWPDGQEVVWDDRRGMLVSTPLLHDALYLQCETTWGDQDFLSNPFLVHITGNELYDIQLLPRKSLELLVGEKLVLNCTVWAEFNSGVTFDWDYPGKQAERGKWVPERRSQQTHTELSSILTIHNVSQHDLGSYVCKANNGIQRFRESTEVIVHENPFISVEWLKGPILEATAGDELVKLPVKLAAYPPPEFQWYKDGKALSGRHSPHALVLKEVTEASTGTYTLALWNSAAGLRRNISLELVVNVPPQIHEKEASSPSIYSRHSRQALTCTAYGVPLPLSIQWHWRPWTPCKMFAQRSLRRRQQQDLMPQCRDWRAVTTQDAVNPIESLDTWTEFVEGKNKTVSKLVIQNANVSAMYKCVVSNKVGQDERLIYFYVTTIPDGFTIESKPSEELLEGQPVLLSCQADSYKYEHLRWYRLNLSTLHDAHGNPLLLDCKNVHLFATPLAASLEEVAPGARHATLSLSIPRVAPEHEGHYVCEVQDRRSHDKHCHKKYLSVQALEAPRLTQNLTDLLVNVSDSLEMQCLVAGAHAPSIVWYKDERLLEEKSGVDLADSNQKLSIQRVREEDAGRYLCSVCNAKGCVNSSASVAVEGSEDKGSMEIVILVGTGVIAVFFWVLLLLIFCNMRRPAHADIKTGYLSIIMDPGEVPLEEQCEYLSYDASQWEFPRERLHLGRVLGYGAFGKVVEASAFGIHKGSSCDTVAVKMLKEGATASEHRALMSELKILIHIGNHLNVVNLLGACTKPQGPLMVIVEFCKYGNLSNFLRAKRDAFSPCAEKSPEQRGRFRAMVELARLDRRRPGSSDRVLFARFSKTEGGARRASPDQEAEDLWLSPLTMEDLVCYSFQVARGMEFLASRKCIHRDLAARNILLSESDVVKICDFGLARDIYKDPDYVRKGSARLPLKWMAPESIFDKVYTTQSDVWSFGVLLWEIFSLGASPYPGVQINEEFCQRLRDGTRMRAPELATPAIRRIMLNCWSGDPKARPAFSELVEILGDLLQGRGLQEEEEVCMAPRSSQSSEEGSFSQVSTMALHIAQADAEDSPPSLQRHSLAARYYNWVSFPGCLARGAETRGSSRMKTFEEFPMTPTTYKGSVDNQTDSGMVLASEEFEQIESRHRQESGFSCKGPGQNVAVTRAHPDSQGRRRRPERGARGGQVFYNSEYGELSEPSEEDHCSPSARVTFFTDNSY
The target is the same in assay [7]. The conditions noted are these: at 1 µM.
Assay [8] has as its target Macrophage colony-stimulating factor 1 receptor (Homo sapiens) (UniProt P07333). As to conditions: at 0.1 µM.
Assay [9] has the same target. As to conditions: at 1 µM.
In assay [10] the target is Tyrosine-protein kinase Fyn (Homo sapiens) (UniProt P06241). The conditions noted are these: at 0.1 µM.
Sequence of Tyrosine-protein kinase Fyn (Homo sapiens) (P06241 2-537 limits assumed): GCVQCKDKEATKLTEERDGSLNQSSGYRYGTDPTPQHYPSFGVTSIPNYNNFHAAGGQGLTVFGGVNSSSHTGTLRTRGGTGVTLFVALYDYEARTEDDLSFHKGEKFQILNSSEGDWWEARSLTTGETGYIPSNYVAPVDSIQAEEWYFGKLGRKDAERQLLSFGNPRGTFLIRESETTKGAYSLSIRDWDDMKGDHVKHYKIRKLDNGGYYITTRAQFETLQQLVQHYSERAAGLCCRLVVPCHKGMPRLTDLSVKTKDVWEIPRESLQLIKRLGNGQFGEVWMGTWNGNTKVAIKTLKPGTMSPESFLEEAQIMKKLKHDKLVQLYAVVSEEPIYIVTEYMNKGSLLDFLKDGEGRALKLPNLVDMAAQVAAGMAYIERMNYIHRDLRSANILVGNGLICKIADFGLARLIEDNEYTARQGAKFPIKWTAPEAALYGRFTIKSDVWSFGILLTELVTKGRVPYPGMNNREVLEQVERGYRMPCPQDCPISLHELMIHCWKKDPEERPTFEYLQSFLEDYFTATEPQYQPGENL

Sequence of Macrophage colony-stimulating factor 1 receptor (Homo sapiens) (P07333 whole entry): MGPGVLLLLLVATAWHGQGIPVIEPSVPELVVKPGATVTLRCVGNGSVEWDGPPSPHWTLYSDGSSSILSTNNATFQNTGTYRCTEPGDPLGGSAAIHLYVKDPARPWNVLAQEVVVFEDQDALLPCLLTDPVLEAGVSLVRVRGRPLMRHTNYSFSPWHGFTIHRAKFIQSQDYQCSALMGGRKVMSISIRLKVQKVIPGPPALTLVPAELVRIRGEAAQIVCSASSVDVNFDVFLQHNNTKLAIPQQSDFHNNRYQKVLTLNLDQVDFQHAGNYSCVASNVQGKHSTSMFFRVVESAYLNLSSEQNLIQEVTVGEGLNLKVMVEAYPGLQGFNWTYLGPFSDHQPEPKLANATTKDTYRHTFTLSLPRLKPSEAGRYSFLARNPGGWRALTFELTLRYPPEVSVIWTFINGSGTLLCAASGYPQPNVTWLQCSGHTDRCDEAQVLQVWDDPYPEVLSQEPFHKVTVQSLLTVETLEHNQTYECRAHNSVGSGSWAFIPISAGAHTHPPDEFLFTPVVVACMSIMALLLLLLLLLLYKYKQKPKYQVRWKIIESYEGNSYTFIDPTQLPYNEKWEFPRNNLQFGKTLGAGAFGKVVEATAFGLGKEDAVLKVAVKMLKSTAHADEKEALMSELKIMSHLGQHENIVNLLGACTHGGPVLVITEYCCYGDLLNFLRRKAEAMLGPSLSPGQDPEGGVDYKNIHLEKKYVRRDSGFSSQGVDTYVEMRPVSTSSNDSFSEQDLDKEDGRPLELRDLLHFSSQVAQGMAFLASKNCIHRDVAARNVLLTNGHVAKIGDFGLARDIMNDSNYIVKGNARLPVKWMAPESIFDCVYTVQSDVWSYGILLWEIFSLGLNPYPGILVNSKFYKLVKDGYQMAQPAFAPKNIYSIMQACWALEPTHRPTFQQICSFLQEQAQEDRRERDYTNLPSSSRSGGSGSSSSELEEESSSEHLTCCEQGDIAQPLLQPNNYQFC

The term inhibition denotes the change of the read-out against control, counted positive when it falls. Take `COc1cc(/C=N/Nc2ncnc3[nH]ncc23)ccc1O`: the inhibition in [1] stood at 7.86%; in assay [2], 0.7%; in assay [3], 7.67%; in assay [4], 4.54%; in [5], 34%; in assay [6] it was 2.46%. Also, the inhibition in assay [7] is 26.1%; in assay [8] it was 7.59%; in assay [9], 34.4%; in assay [10], 8.72%.
With `Fc1cccc(COc2ccc(Nc3ncnc4sc(-c5ccco5)cc34)cc2Cl)c1`, the inhibition in assay [1] came to 8.43%; in assay [2], 6.82%; in assay [3], 4.61%; in assay [4] it was 6.94%; in assay [5] it was 0.69%; in assay [6], 1.58%. The inhibition is 3.49% in assay [7], 0.84% in assay [8], 8.62% in assay [9] and 0.36% in assay [10].
On to `CCCN(CCS(C)(=O)=O)Cc1ccc(-c2ccc3ncnc(Nc4ccc(OCc5cccc(F)c5)c(Cl)c4)c3c2)o1`, for which the inhibition in assay [1] was 4.13%; in assay [2] it was 1.28%; in [3] it was 1.62%; in [4], 2.14%; in assay [5], 0.99%; in assay [6] it was -1.86%. Besides, the inhibition in [7] was -0.27%; in assay [8], 0.78%; in assay [9] it was 1%; in [10], 1.13%.
Consider `N#Cc1c(NC(=O)c2ccc(F)cc2)sc2c1CCCC2`, for which the inhibition in [1] is 0.67%; in assay [2] it was 4.32%; in assay [3], 2.6%; in [4] it was 4.36%; in [5], 2.85%; in assay [6], 0.08%. The inhibition in [7] is -0.81%; in assay [8], 0.56%; in assay [9], -0.85%; in assay [10], -0.49%.
Take `CS(=O)(=O)CCNCc1ccc(-c2ccc3ncnc(Nc4ccc(OCc5ccccc5)c(C(F)(F)F)c4)c3c2)o1`: the inhibition is 7.1% in assay [1]; 3.58% in [2]; 1.98% in assay [3]; 9.3% in [4]; -2.7% in assay [5]; 1.59% in assay [6]. The inhibition in assay [7] is 1.31%; in [8], -3.68%; in [9] it was 1.56%; in assay [10] it was 1.63%.
Turning to `NS(=O)(=O)c1ccc(Nc2ncc(-c3ccccc3)o2)cc1`, the inhibition in [1] is 5.13%; in assay [2], 1.46%; in assay [3], 3.33%; in assay [4], 6.13%; in [5], 21.6%; in assay [6] it was 3.67%. Moreover, the inhibition in assay [7] was determined as 9.2%; in assay [8], 6.69%; in assay [9], 32.5%; in [10], 1.12%.
As for `CCOc1ccc2c(-c3ccnc(Nc4cccc(C(F)(F)F)c4)n3)cnn2n1`, the inhibition in assay [1] came to 4.9%; in [2] it was 0.64%; in [3] it was 1.39%; in assay [4], 3.43%; in assay [5], 5.75%; in [6] it was 2.01%. The inhibition in assay [7] is 3.46%; in assay [8] it was -2.9%; in assay [9], 14.1%; in assay [10] it was 1.07%.
As to `c1ccc(-c2nc3n(c2-c2ccc4c(c2)OCO4)CCC3)nc1`, the inhibition in assay [1] came out at 0.13%; in [2], 1.59%; in assay [3] it was 1.37%; in [4] it was 4.41%; in assay [5], 4.03%; in assay [6], 13.3%. Further, the inhibition in assay [7] turned out to be 15.8%; in [8], 4.57%; in assay [9], 1.74%; in assay [10], 1.85%.
